Test results published in PubChem BioAssay (NCATS).
Records with an inconclusive call do not appear. Active and inactive are the calls of the source. Unless noted, calls follow the shape of the full dose curve.

How the values were obtained:
[1] = qHTS for Inhibitors of the Functional Ribonucleoprotein Complex (vRNP) of Lassa (LASV) Arenavirus: LASV Primary Screen - GLuc reporter signal (AID 1347082; calls by dose curve; tested in HEK293 reporter line; also: nearly all actives have a fitted effect of over 60% in size; also: potency is read from the fitted curve at half-maximal effect)
[2] = qHTS for Inhibitors of the Functional Ribonucleoprotein Complex (vRNP) of Lassa (LASV) Arenavirus: Viability assay - alamar blue signal for LASV Primary Screen (AID 1347083; calls by dose curve; tested in HEK293 reporter line; also: nearly all actives have a fitted effect of over 80% in size; also: potency is read from the fitted curve at half-maximal effect)
[3] = qHTS for Inhibitors of the Functional Ribonucleoprotein Complex (vRNP) of Lymphocytic Choriomeningitis Arenaviruses (LCMV): Viability assay - alamar blue signal for LCMV Primary Screen (AID 1347085; calls by dose curve; tested in HEK293 reporter line; also: nearly all actives have a fitted effect of over 80% in size; also: potency is read from the fitted curve at half-maximal effect)
[4] = molecular target: Nucleoprotein (Lymphocytic choriomeningitis virus (strain Armstrong)) (UniProt P09992); test: qHTS for Inhibitors of the Functional Ribonucleoprotein Complex (vRNP) of Lymphocytic Choriomeningitis Arenaviruses (LCMV): LCMV Primary Screen - GLuc reporter signal (AID 1347086); also: nearly all actives have a fitted effect of over 70% in size; also: potency is read from the fitted curve at half-maximal effect
Sequence of Nucleoprotein (Lymphocytic choriomeningitis virus (strain Armstrong)) (P09992 whole entry, looked up): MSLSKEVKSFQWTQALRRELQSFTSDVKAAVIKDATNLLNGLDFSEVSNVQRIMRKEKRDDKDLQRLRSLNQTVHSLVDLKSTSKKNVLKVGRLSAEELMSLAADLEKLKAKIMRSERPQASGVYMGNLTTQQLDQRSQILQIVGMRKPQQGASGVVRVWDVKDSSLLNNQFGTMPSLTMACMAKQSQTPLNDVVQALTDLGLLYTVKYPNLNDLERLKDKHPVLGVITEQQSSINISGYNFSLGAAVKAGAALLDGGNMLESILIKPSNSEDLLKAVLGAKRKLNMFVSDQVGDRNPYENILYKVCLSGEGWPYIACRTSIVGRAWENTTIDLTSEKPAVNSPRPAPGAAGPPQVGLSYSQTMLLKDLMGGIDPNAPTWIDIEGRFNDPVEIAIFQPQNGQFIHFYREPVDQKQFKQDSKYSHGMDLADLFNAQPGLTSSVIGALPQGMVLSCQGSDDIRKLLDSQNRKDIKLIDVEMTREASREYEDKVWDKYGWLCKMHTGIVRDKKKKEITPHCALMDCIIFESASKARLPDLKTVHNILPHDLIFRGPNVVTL

[5] = Primary qHTS to identify inhibitors of SARS-CoV-2 cell entry (AID 1645846); conditions: activity change, negative = inhibition: at 57.1 µM (top of the series) unless noted; also: potency is read from the fitted curve at half-maximal effect; nearly all actives have a fitted effect of over 45% in size
In short: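 HEK293 cells stably expressing human ACE2, pre-treated 1 h with compound, then infected with MLV particles pseudotyped with Wuhan-Hu-1 spike (C-terminal 19-aa truncation). Luciferase luminescence after 48 h at 37 °C, normalised to spike PP and bald PP.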

[6] = molecular target: Alpha-galactosidase (Coffea arabica) (UniProt Q42656); test: Counterscreen for Glucocerebrosidase Inhibitors: qHTS Assay for Coffee Bean alpha-Galactosidase at pH 4.5 (AID 957; active = well fitted curve in the direction sought with a large enough effect; an effect the other way counts as inactive or inconclusive)
Sequence of Alpha-galactosidase (Coffea arabica) (Q42656 whole entry, looked up): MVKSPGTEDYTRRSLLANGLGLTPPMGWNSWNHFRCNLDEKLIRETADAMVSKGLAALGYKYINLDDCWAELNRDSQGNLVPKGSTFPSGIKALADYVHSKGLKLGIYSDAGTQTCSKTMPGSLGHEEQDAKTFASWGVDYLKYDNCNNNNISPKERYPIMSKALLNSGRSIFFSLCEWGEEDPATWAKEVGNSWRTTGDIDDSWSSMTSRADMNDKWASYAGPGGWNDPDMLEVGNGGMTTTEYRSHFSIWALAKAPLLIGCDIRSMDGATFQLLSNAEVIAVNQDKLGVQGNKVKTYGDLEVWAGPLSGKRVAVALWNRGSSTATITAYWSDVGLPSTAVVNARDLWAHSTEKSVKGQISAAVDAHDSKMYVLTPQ
In short: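 Green coffee bean enzyme (2 nM final) was incubated with compounds (0.7 nM to 77 uM) and 4-methylumbelliferyl alpha-D-galactopyranoside (80 uM final) in 50 mM citric acid, 0.005% Tween-20, pH 4.5, 20 min at room temperature; AC50 from Hill fits.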

[7] = molecular target: Alpha-galactosidase (Coffea arabica) (UniProt Q42656); test: Counterscreen for Glucocerebrosidase Inhibitors: qHTS Assay for Coffee Bean alpha-Galactosidase at pH 5.9 (AID 998; active = well fitted curve in the direction sought with a large enough effect; an effect the other way counts as inactive or inconclusive)
In short: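 Green coffee bean enzyme (2 nM final) was incubated with compounds (0.7 nM–77 uM) and 4-methylumbelliferyl alpha-D-galactopyranoside (80 uM) in citrate buffer pH 5.9, 20 min at room temperature. High-pH stop; fluorescence 365/440 nm; AC50 from Hill fits.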

[8] = molecular target: Endonuclease 4 (Escherichia coli (strain K12)) (UniProt P0A6C1); test: Counterscreen for APE1 Inhibitors: qHTS Validation Assay for Inhibitors of Endonuclease IV (AID 1708; active = well fitted curve in the direction sought with a large enough effect; an effect the other way counts as inactive or inconclusive)
In short: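 2 nM enzyme was preincubated with compounds for 15 min at room temperature in 50 mM Tris-HCl pH 7.5, 50 mM NaCl, 2 mM MgCl2, 1 mM DTT, 0.01% Tween-20. 50 nM THF-abasic TAMRA/BHQ-2 duplex substrate started the reaction.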

[9] = Validation screen for inhibitors of Lassa infection (AID 463096)
[10] = Inducers of the Endoplasmic Reticulum Stress Response (ERSR) in human glioma: Validation (AID 504836; active = well fitted curve in the direction sought with a large enough effect; an effect the other way counts as inactive or inconclusive)
In short: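 Stably transfected U87-MG human glioma cells carrying a GRP78-based luminescent sensor were seeded at 1000 cells/well, pin-dosed with compounds and incubated 16 h. Luciferase reagent was then added, and end-point luminescence was read after 10 min at room temperature.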

[11] = qHTS for Activators of Parkin Expression: LOPAC Validation Assay (FLuc Reporter) (AID 720573; active = well fitted curve in the direction sought with a large enough effect; an effect the other way counts as inactive or inconclusive)
In short: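 Neuronal cell line stably expressing FLuc/NLuc coincidence reporter under the Parkin promoter, 1,500 cells/well, dosed 24 h after seeding in 7-point series for 24 h at 37 C. FLuc luminescence read; normalized to DMSO and positive control (100%).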

[12] = molecular target: Nuclear receptor subfamily 1 group I member 3 (Homo sapiens) (UniProt Q14994); test: Primary qHTS for antagonist of constitutive androstane receptor (CAR) against the NCATS DSHEA and TCM libraries (AID 1794836; active = well fitted curve in the direction sought with a large enough effect; an effect the other way counts as inactive or inconclusive)
Sequence of Nuclear receptor subfamily 1 group I member 3 (Homo sapiens) (Q14994 whole entry, looked up): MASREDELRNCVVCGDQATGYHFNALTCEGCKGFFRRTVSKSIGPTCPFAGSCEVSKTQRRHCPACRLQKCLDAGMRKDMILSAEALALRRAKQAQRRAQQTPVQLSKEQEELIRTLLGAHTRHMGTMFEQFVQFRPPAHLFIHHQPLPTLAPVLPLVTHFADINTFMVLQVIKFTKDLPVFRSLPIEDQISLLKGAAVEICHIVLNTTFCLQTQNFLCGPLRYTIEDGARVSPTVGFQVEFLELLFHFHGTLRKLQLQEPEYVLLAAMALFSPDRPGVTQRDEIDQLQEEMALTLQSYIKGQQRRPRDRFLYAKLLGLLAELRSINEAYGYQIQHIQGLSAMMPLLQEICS
In short: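 HepG2 cells stably carrying hCAR and a CYP2B6 luciferase reporter (2,500 cells/well) attached for 5 h, then received compounds with 48 uM CITCO for 24 h at 37C. ONE-Glo luminescence read antagonism; CellTiter-Fluor (405/540 nm) gave viability.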

[13] = KB-8-5-11 P-gp reporter qHTS against the NCATS DSHEA and TCM libraries (AID 1919977; active = well fitted curve in the direction sought with a large enough effect; an effect the other way counts as inactive or inconclusive)
In short: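 P-gp-overexpressing KB-8-5-11 cells were screened in colchicine-free medium at 500 cells/well, as a titration series. Cells were exposed for 72 h at 37C. Viability was read by CellTiter-Glo luminescence after 30 min at room temperature.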

Measured: Potency

Cn1cnc(-c2cc3nccc(Oc4ccc(NC(=S)NC(=O)Cc5ccccc5)cc4F)c3s2)c1
active: [5] 8.91 µM
inactive: [1] | [2] | [3] | [4]

CC(C)NC[C@H](O)COc1cccc2[nH]ccc12
inactive: [6] | [7] | [8] | [9] | [10] | [11] | [1] | [2] | [3] | [4]

CCCCCCCCCCCCCC(=O)OCC(O)CO (stereo unspecified)
inactive: [1] | [2] | [3] | [4] | [12] | [13]

CNC(=O)c1ccc(C)c(-n2c(C)cc(OCc3ccc(F)cc3F)c(Br)c2=O)c1
inactive: [1] | [2] | [3] | [4]
active: [5] 22.4 µM

Cc1cc(Nc2cc(NC(=O)c3c(Cl)cccc3Cl)ccn2)nc(N)n1
active: [1] 6.11 µM | [2] 3.06 µM | [3] 3.06 µM | [4] 3.85 µM | [5] 1.41 µM

CN1CCN(Cc2ccc(NC(=O)Nc3ccc(Oc4cc(NC(=O)C5CC5)ncn4)cc3)cc2C(F)(F)F)CC1
active: [1] 2.43 µM | [2] 1.53 µM | [3] 0.968 µM | [4] 1.72 µM | [5] 1 µM

Cc1cc(CN2CCN(c3c(Br)cnc4nc(-c5ccc(N6CCN(C)CC6)cc5)[nH]c34)CC2)no1
active: [5] 3.16 µM
inactive: [1] | [2] | [3] | [4]
